# Experimental data published in PubChem BioAssay (NCATS).
# Results filed as inconclusive are left out. Values without a mark were called inactive. Calls of active or inactive are those of the source. Calls follow the shape of the dose curve; as a rule, active = well fitted cell-killing curve with a large enough effect; inconclusive = small, poorly fitted or top-dose-only effect, or effect the other way; inactive = no such curve, though single readings can be large or run the other way.
# Test: Quantitative High-Throughput drug screen in 47 multiple myeloma cell lines against the NCATS MIPE library collection: H1112_PLB cell viability assay (AID 1918967; also: nearly all actives have a fitted effect of over 30% in size)
# Details: H1112 myeloma cells viability, ATP luminescence, 48 h; series mostly up to 45.8 µM; viability: at the top concentration
# Text: PI: Beverly A. Mock Ph.D.
# Laboratory of Cancer Biology and Genetics,
# Center for Cancer Research, National Cancer Institute,
# National Institute of Health, Bethesda, Maryland
# Drug resistance and disease progression are common in multiple myeloma (MM) patients, underscoring the need for new therapeutic combinations. […] We hypothesized that effective combinations would reduce MYC expression and enhance p16 activity. […] These preclinical data identify potentially useful drug combinations for evaluation in drug-resistant MM and reveal potential mechanisms of combined drug sensitivity.
# Described herein is the primary MIPE qHTS used to cherrypick compounds. Validated compounds were then further tested for potential synergistic activiy.
# [1] Peat TJ, Gaikwad SM, Dubois W, Gyabaah-Kessie N, Zhang S, Gorjifard S, Phyo Z, Andres M, Hughitt VK, Simpson RM, Miller MA, Girvin AT, Taylor A, Williams D, D'Antonio N, Zhang Y, Rajagopalan A, Flietner E, Wilson K, Zhang X, Shinn P, Klumpp-Thomas C, McKnight C, Itkin Z, Chen L, Kazandijian D, Zhang J, Michalowski AM, Simmons JK, Keats J, Thomas CJ, Mock BA. Drug combinations identified by high-throughput screening promote cell cycle transition and upregulate Smad pathways in myeloma. Cancer Lett. 2023 Aug 1;568:216284. doi: 10.1016/j.canlet.2023.216284. Epub 2023 Jun 24. PMID: 37356470; PMCID: PMC10408729.
# SEQUENCE No. (e.g., 1, 2, 3, etc.); […] (e.g., Cells, Incubation, Reagent, etc.); VALUE and DESCRIPTION.
# 1; Cells; 5 uL; white, solid bottom 1536-well Greiner assay plate.
# 2; Compounds; 23 nL; Kalypsis pin tool (Wako USA) equipped with a 1536-well pin head to transfer to the assay plates.
# 3; Incubation; 48 hours; 37C incubation.
# 4; Reagent;5uL; CellTiter Glo (Promega).
# 5; Detector; 425V; Luminescence; Viewlux PerkinElmer.
# NOTES (numbers refer to Sequence numbers above)
# 1. The cell-based screening methods employed in this study were like those previously published. Briefly, the corresponding myeloma cell lines were screened in 1,536-well plates with 500 cells, 5-uL per well for inhibition of cell viability (assessed by measuring ATP levels with CellTiterGlo).
# 2. NCATS MIPE 4.0 library of approved and investigational drugs were added using the Kalypsis pin tool. Wells treated with DMSO only for 100% viability and media only wells for 0% viability were used as controls.
# 3. The assay plates were covered and incubated for 48 hours in a 37C, 5% CO2 incubator with controlled humidity.
# 4. After 48 hours, CellTilter-GloTM luminescent substrate mix (Promega) reagent was added to the assay plate and plates we incubated for 5 min at room temperature.
# 5. Signal was measured as median relative luminescence units on a ViewLux (PerkinElmer) multiplate reader.
# [1] Heske CM, Davis MI, Baumgart JT, Wilson K, Gormally MV, Chen L, Zhang X, Ceribelli M, Duveau DY, Guha R, Ferrer M, Arnaldez FI, Ji J, Tran HL, Zhang Y, Mendoza A, Helman LJ, Thomas CJ. Matrix Screen Identifies Synergistic Combination of PARP Inhibitors and Nicotinamide Phosphoribosyltransferase (NAMPT) Inhibitors in Ewing Sarcoma. Clin Cancer Res. 2017 Dec 1;23(23):7301-7311. doi: 10.1158/1078-0432.CCR-17-1121. Epub 2017 Sep 12. PMID: 28899971; PMCID: PMC6636827.
# Potency is read from the fitted curve at half-maximal effect.
Structure (SMILES),viability [%],Potency
Cn1c2cc(S(C)=O)sc2c2cnn(Cc3cccc(N)c3)c(=O)c21 (stereo not given),112,
CC(C)c1cnn2c(NCc3ccccc3)cc(N[C@@H](CO)[C@H](O)CO)nc12,,0.296 µM (active)
CC1=C(CO)C(=O)O[C@@H]([C@@H](C)[C@H]2CC[C@H]3[C@@H]4C[C@H]5O[C@]56[C@@H](O)C=CC(=O)[C@]6(C)[C@@H]4CC[C@]23C)C1,,0.418 µM (active)
COc1cc(C)c(Sc2cnc(NC(=O)c3ccc(CNC(C)C(C)C)cc3)s2)cc1C(=O)N1CCN(C(C)=O)CC1 (stereo not given),,14.8 µM (active)
O=c1[nH]nc(Sc2ncc([N+](=O)[O-])s2)n1-c1ccc2c(c1)OCCO2,,2.64 µM (active)
CN1CCN(c2cc(C(=O)Nc3ccc4c(c3)-c3c(c(C(N)=O)nn3-c3ccc(F)cc3)CC4)c(Cl)cn2)CC1,,2.35 µM (active)
O=C(CCCCCCNC(=O)c1cnc(N(c2ccccc2)c2ccccc2)nc1)NO,,13.2 µM (active)
OCc1ccc(-c2ccc(-c3ccc(CO)s3)o2)s1,,16.6 µM (active)
CC(C)CC(=O)Nc1n[nH]c2c1CN(C(=O)C1CCN(C)CC1)C2(C)C,,3.32 µM (active)
NC(=O)c1c(OCc2c(F)cc(Br)cc2F)nsc1NC(=O)NCCCCN1CCCC1,,16.6 µM (active)
CC(C)(O)c1cc2nc(-c3cnc(N)nc3)nc(N3CCOCC3)c2s1,,0.418 µM (active)
O=C(Nc1cc(C(F)(F)F)cc(C(F)(F)F)c1)c1cc(Cl)ccc1O,,1.87 µM (active)
CC1(C)OC2=C(C(=O)c3ccccc3C2=O)[C@H](NCc2ccccc2)[C@H]1O,,2.35 µM (active)
C=CC(=O)Nc1cc2c(Nc3ccc(F)c(Cl)c3)ncnc2cc1OCCCN1CCOCC1,,4.69 µM (active)
Cc1ccc(C(=O)Nc2cccc(C(F)(F)F)c2)cc1-c1ccc2nc(NCCN3CCOCC3)ncc2c1,,14.8 µM (active)
c1cc(-c2cnn3cc(-c4ccc(OCCN5CCCCC5)cc4)cnc23)ccn1,,2.96 µM (active)
NCC(=O)Nc1ccc(-n2nc(C(F)(F)F)cc2-c2ccc3c(ccc4ccccc43)c2)cc1,,20.9 µM (active)
C=C1C(=CC=C2CCC[C@]3(C)[C@@H]([C@H](C)C=C[C@H](C)C(C)C)CC[C@@H]23)C[C@@H](O)C[C@@H]1O,,2.35 µM (active)
Cc1cc(CN2CCN(c3c(Br)cnc4nc(-c5ccc(N6CCN(C)CC6)cc5)[nH]c34)CC2)no1,,10.5 µM (active)
Cc1cc(C(=O)N2CCN(c3cccc(Cl)c3)CC2)n(-c2ccccc2)n1,,0.833 µM (active)

Structure (SMILES),viability [%],Potency
CC(C)c1nn(-c2c(Cl)cccc2Cl)c2nc(Cc3ccc(OCCO)cc3)[nH]c(=O)c12,,0.235 µM (active)
O=C(O)CO.[NH2-].[NH2-].[Pt+2],125,
Cc1cc(Nc2nc(N[C@@H](C)c3ccc(F)cc3)c(C#N)cc2F)n[nH]1,,16.6 µM (active)
CC(C)(C)OC(=O)Nc1ccc(-c2cc(C(=O)NCCCCCCC(=O)NO)no2)cc1,,3.72 µM (active)
Cc1ccc(NC(=O)C2(c3ccc4c(c3)OC(F)(F)O4)CC2)nc1-c1cccc(C(=O)O)c1,,0.118 µM (active)
Cc1c(CN2CCN(S(C)(=O)=O)CC2)sc2c(N3CCOCC3)nc(-c3cnc(N)nc3)nc12,,1.18 µM (active)
CC(=O)c1c(C)c2cnc(Nc3ccc(N4CCNCC4)cn3)nc2n(C2CCCC2)c1=O,,23.5 µM (active)
C=CCn1c(=O)c2cnc(Nc3ccc(N4CCN(C)CC4)cc3)nc2n1-c1cccc(C(C)(C)O)n1,,0.469 µM (active)
Cc1[nH]c2ccccc2c1CCNCc1ccc(C=CC(=O)NO)cc1,,0.105 µM (active)
Cc1cc(N2CCOCC2)cc2[nH]c(-c3c(NC[C@@H](O)c4cccc(Cl)c4)cc[nH]c3=O)nc12,,0.166 µM (active)
COC(=O)Nc1ccc(-c2nc(N3CCOCC3)c3cnn(C4CCN(Cc5cccnc5)CC4)c3n2)cc1,,26.4 µM (active)
Cc1ccc(C(N)=O)cc1Nc1nccc(-c2cn(C(C)C)c3cnccc23)n1,,3.32 µM (active)
CC=C1NC(=O)[C@H]2CSSCCC=C[C@H](CC(=O)N[C@H](C(C)C)C(=O)N2)OC(=O)[C@H](C(C)C)NC1=O,,0.0372 µM (active)
O=C(O)C1(Cc2cccc(Nc3nccs3)n2)CCC(Oc2cccc(Cl)c2F)CC1 (stereo not given),94,
Fc1cc(-c2cccc3ncc(-c4cnn(C5CCNCC5)c4)nc23)cc(F)c1CN1CCOCC1,,23.5 µM (active)
O=C(NCCCNc1nc(Nc2cccc(NC(=O)N3CCCC3)c2)ncc1I)c1cccs1,,9.35 µM (active)
Nc1ncnc2c1c(-c1cccc(OCc3ccccc3)c1)cn2C1CC(CN2CCCC2)C1 (stereo not given),,16.6 µM (active)
CC(NCc1ccc2c(c1)nc(NC(=O)c1ccc(-c3cn[nH]c3)s1)n2CC(C)(C)O)C(C)(C)C (stereo not given),,0.469 µM (active)
Cc1coc2c1C(=O)C(=O)c1c-2ccc2c1CCCC2(C)C,,8.33 µM (active)
Cc1nc(N)ncc1-c1nc(N2CCOCC2)c2sc(C(C)(C)O)cc2n1,,6.62 µM (active)
